{
  "source": "PubChem BioAssay (NCATS)",
  "note": "Results filed as inconclusive are left out. Calls of active or inactive are those of the source. Calls come from the whole dose curve. Potency is the fitted concentration of half-maximal effect.",
  "data": [
    {"target": "Cytochrome P450 1A2 (Homo sapiens) (UniProt P05177)", "sequence (P05177 whole entry, looked up)": "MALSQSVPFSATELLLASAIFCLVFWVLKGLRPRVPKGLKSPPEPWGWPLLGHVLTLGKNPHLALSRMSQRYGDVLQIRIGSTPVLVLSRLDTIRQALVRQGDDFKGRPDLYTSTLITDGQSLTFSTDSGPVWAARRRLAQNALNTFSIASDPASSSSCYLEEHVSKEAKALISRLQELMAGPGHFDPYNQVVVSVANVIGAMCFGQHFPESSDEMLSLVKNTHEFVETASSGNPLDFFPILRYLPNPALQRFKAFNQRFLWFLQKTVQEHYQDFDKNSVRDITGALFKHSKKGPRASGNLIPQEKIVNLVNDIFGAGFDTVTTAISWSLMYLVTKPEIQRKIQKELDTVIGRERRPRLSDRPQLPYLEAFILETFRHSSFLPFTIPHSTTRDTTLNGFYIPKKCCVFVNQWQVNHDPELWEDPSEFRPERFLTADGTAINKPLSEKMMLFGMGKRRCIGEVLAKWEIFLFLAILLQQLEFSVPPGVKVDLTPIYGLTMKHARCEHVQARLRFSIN", "test": "p450-cyp1a2 (AID 410)", "conditions": "recombinant CYP1A2, luciferin-ME demethylation, luminescence; series mostly up to 57 µM", "method": "The P450 gene superfamily is involved in metabolism and the clearance of xenobiotics. This assay used human CYP1A2 to measure the demethylation of luciferin 6' methyl ether (Luciferin-ME; Promega-Glo) to luciferin. The luciferin is then measured by luminescence after the addition of a luciferase detection regeant. Luciferin-ME concentration in the assay was equal to its Km for CYP1A2.\nNCGC Assay Protocol Summary:\nTwo uL of enzyme and substrate mix (final concentrations: 20nM CYP1A2, 100uM Luciferin-ME, 100mM KPO4) were dispensed into a white, solid bottom 1536-well microtiter plate. 23nL of compound was transferred by a pin tool. The plate was incubated at room temperature for 10 min. Two uL of an NADPH regeneration solution (Promega supplied reagent) was dispensed and the reaction was allowed to continue for 60 min at room temperature. Then the reaction was stopped by reconstituted detection reagent. After another 20 min of incubation the plate was read on the ViewLux (Perkin Elmer) at 60 sec exposure and 2x2 binning. This protocol was carried out with Promega-Glo reagents and further information can be found at http://www.promega.com/tbs/tb325/tb325.pdf. Data were normalized to the to AC100 inhibition (57 uM furafylline).", "values": [
      {"molecule": "COC(=O)[C@H]1C[C@@H]1[C@H](NC(=O)c1cccnc1)c1ccccc1", "Potency": "12.6 µM (active)"},
      {"molecule": "Cc1cc(CNC(=O)[C@@H]2C[C@H]2[C@@H](NP(=O)(c2ccccc2)c2ccccc2)c2ccccc2)nn1C", "Potency": "inactive"},
      {"molecule": "O[Si@](CCCN1CCCCC1)(c1ccc(F)cc1)C1CCCCC1", "Potency": "inactive"},
      {"molecule": "COC(=O)N[C@H](c1ccccc1)[C@@]1(C)C[C@@H]1[C@@H](C)C(=O)Nc1ccc2ccccc2c1", "Potency": "12.6 µM (active)"},
      {"molecule": "COC(=O)[C@@]1(Cc2ccccc2)[C@H]2c3cc(C(=O)N4CCCC4)n(Cc4ccccn4)c3C[C@H]2CN1C(=O)c1ccccc1", "Potency": "inactive"},
      {"molecule": "O=C(Nc1ccc2ccccc2c1)[C@@H]1C[C@H]1[C@@H](NP(=O)(c1ccccc1)c1ccccc1)c1ccccc1", "Potency": "20 µM (active)"},
      {"molecule": "COC(=O)[C@@H]1C[C@H]1[C@@H](NC(=O)Oc1ccc(F)cc1)c1ccccc1", "Potency": "3.16 µM (active)"},
      {"molecule": "C[C@@]1(C(NC(=O)c2ccccc2)c2ccc(-c3ccccc3)cc2)C[C@H]1C1CCCCC1", "note": "(stereo not given in full)", "Potency": "inactive"},
      {"molecule": "C=C(CO)[C@H]1Cc2c(ccc3c(=O)c4c(oc23)COc2cc(OC)c(OC)cc2-4)O1", "Potency": "inactive"},
      {"molecule": "COC(=O)[C@@H]1C[C@H]1[C@@H](NC(=O)c1cccnc1)c1ccccc1", "Potency": "12.6 µM (active)"},
      {"molecule": "CN(CCc1ccc(Cl)c(Cl)c1)CCN1CCCCCC1", "Potency": "31.6 µM (active)"},
      {"molecule": "C[C@H](N)C1CCC(C(=O)Nc2ccncc2)CC1", "note": "(stereo not given in full)", "Potency": "inactive"},
      {"molecule": "COc1ccccc1-c1oc2ccccc2c(=O)c1OC", "Potency": "0.2 µM (active)"},
      {"molecule": "CCCC[C@@H]1C[C@H]1C(NC(=O)c1cccs1)c1ccc(-c2ccccc2)cc1", "note": "(stereo not given in full)", "Potency": "2 µM (active)"},
      {"molecule": "CCC/C=C(\\CCC)C(NC(=O)c1ccc(C(=O)OC)cc1)c1ccc(C(=O)OC)cc1", "note": "(stereo not given)", "Potency": "inactive"},
      {"molecule": "Clc1ccc(C(c2ccc(Cl)cc2)n2cc[n+](C[C@@H](OCc3ccc(Cl)cc3Cl)c3ccc(Cl)cc3Cl)c2)cc1", "Potency": "31.6 µM (active)"},
      {"molecule": "COc1ccc(-c2coc3ccc(O[C@@H]4O[C@@H](COC(C)=O)[C@@H](OC(C)=O)[C@@H](OC(C)=O)[C@H]4OC(C)=O)cc3c2=O)cc1", "Potency": "inactive"},
      {"molecule": "CC(C)C[C@@H](CC(=O)N[C@@H](CCC(=O)O)CC(=O)O)NC(=O)[C@@H]1CCCC[C@H]1NC(=O)C[C@H](CCCN)NC(=O)C[C@H](CO)NC(=O)[C@@H]1CCCC[C@H]1N", "Potency": "inactive"},
      {"molecule": "O=C(N[C@@H](c1ccccc1)[C@@H]1C[C@H]1C(=O)O)OCc1ccccc1", "Potency": "20 µM (active)"},
      {"molecule": "COc1ccc2oc(-c3ccccc3)c(OC)c(=O)c2c1", "Potency": "0.501 µM (active)"},
      {"molecule": "NCCC[C@@H](CC(=O)N[C@@H]1CCNC[C@H]1C(=O)N[C@H](CC(=O)N[C@@H](CCC(=O)O)CC(=O)O)Cc1c[nH]c2ccccc12)NC(=O)C[C@H](CO)NC(=O)[C@@H]1CCCC[C@H]1N", "Potency": "inactive"},
      {"molecule": "COC(=O)[C@@]1(Cc2ccc(F)cc2)[C@H]2c3cc(C(=O)N4CCCC4)n(CCN4CNCC4=O)c3C[C@H]2CN1C(=O)c1ccccc1", "Potency": "15.8 µM (active)"},
      {"molecule": "COC(=O)[C@@]1(Cc2ccc(F)cc2)[C@H]2c3cc(C(=O)N(C)C)n(CCc4c[nH]c5ccc(OC)cc45)c3C[C@H]2CN1C(=O)c1ccccc1", "Potency": "12.6 µM (active)"},
      {"molecule": "CCCC/C=C/C(NC(=O)c1ccco1)c1ccccc1", "note": "(stereo not given)", "Potency": "5.01 µM (active)"},
      {"molecule": "CC(C)C[C@@H](CC(=O)N[C@@H](CCC(=O)O)CC(=O)O)NC(=O)[C@@H]1CNCC[C@H]1NC(=O)C[C@H](CCCN)NC(=O)C[C@H](Cc1c[nH]c2ccccc12)NC(=O)[C@@H]1CNCC[C@H]1N", "Potency": "inactive"},
      {"molecule": "Nc1ccccc1C#Cc1ccccc1", "Potency": "0.501 µM (active)"},
      {"molecule": "O=C(O)[C@H]1C[C@@H](CP(=O)(O)O)CCN1", "Potency": "25.1 µM (active)"},
      {"molecule": "COC(=O)[C@@]1(Cc2ccc(F)cc2)[C@H]2c3cc(C(=O)N4CCCC4)n(Cc4ccc(C)c(F)c4F)c3C[C@H]2CN1C(=O)c1ccccc1", "Potency": "inactive"},
      {"molecule": "CC(C)[C@@H](CC(=O)N[C@@H]1CCCC[C@H]1C(=O)N[C@H](CC(=O)N[C@@H](CCC(=O)O)CC(=O)O)Cc1c[nH]c2ccccc12)NC(=O)C[C@H](Cc1c[nH]c2ccccc12)NC(=O)[C@@H]1CNCC[C@H]1N", "Potency": "inactive"},
      {"molecule": "CC[C@@]1(O)C(=O)COc2c1cc1n(c2=O)Cc2c-1nc1cccc(C(C)C)c1c2[Si](C)(C)C", "Potency": "7.94 µM (active)"},
      {"molecule": "CC(=O)c1c(O)c(C)c(O)c2c1OC1=CC(=O)[C@H](C(C)=O)C(=O)[C@]12C", "Potency": "3.16 µM (active)"},
      {"molecule": "C=C(CC1([C@@H](NP(=O)(c2ccccc2)c2ccccc2)[C@H]2C[C@@H]2CCN(C(=O)OCC)S(=O)(=O)c2ccc(C)cc2)CC1)c1ccccc1", "Potency": "inactive"},
      {"molecule": "Cc1ccc(C(=O)[C@@H]2[C@@H]3[C@@H](C(=O)[C@@H]4OC[C@H]3O4)[C@@H]3C=Cc4ccccc4N23)cc1", "Potency": "15.8 µM (active)"},
      {"molecule": "COc1cc(/C=C\\C(=O)N2CCCCC2=O)cc(OC)c1OC", "Potency": "0.1 µM (active)"},
      {"molecule": "CCCC[C@@H]1C[C@H]1C(NC(=O)c1ccc(-c2ccccc2)cc1)c1ccc(-c2ccccc2)cc1", "note": "(stereo not given in full)", "Potency": "inactive"},
      {"molecule": "NCCC[C@@H](CC(=O)N[C@@H]1CCNC[C@H]1C(=O)N[C@H](CC(=O)N[C@@H](CCC(=O)O)CC(=O)O)Cc1ccccc1)NC(=O)C[C@H](Cc1c[nH]c2ccccc12)NC(=O)[C@@H]1CNCC[C@H]1N", "Potency": "inactive"},
      {"molecule": "O=C(NCCc1c[nH]c2ccccc12)[C@H]1C[C@@H]1[C@H](NP(=O)(c1ccccc1)c1ccccc1)c1ccccc1", "Potency": "12.6 µM (active)"},
      {"molecule": "CCCN(CCc1ccccc1)[C@H]1CCc2c(O)cccc2C1", "Potency": "12.6 µM (active)"},
      {"molecule": "CC(C)[C@@H](CC(=O)N[C@@H]1CCCC[C@H]1C(=O)N[C@H](CC(=O)N[C@@H](CCC(=O)O)CC(=O)O)Cc1ccccc1)NC(=O)C[C@H](CO)NC(=O)[C@@H]1CCCC[C@H]1N", "Potency": "inactive"},
      {"molecule": "CCCc1cc2c(n1Cc1ccc(OC)cc1)C(C)C1CN(C(=O)c3ccccc3)C(C)(C(=O)OC)C21", "note": "(stereo not given)", "Potency": "15.8 µM (active)"}
    ]}
  ]
}
